Results from the supplement of paper PMC6555819.

Tests used:
Experiment in all cases: PBM binding z-score (relative to random genomic background probes); higher = stronger binding; sequences stand for … in GC…GCGATTGACAGCGTAGAATGAAGG
[1] = system: FXR:RXRa (NR concentration 270 nM, RXRa partner concentration 90 nM)
Method in brief: (§1)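 Ligand-free nuclear receptor dimers were applied to custom Agilent 4×180K protein-binding microarrays whose double-stranded probes carried direct-repeat seeds, single-nucleotide variants, half-site ablations and random human genomic background sequences in 34-nt variable regions. Incubation lasted 1 h. Binding z-scores were computed against the random background probes from regression-normalized fluorescence.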

[2] = system: LXRa:RXRa (NR concentration 270 nM, RXRa partner concentration 90 nM)
Method in brief: as §1

[3] = system: LXRa homodimer (NR concentration 270 nM)
Method in brief: as §1

[4] = system: LXRb:RXRa (NR concentration 270 nM, RXRa partner concentration 90 nM)
Method in brief: as §1

[5] = system: LXRb homodimer (NR concentration 270 nM)
Method in brief: as §1

[6] = system: PPARa:RXRa (NR concentration 270 nM, RXRa partner concentration 90 nM)
Method in brief: as §1

[7] = system: PPARg:RXRa (NR concentration 180 nM, RXRa partner concentration 90 nM)
Method in brief: as §1

[8] = system: PPARg:RXRa 270nM:90nM, anti-RXR (NR concentration 270 nM, RXRa partner concentration 90 nM)
Method in brief: as §1

[9] = system: PPARg:RXRa 30nM:10nM, anti-RXR (NR concentration 30 nM, RXRa partner concentration 10 nM)
Method in brief: as §1

[10] = system: PPARg:RXRa 90nM:30nM, anti-RXR (NR concentration 90 nM, RXRa partner concentration 30 nM)
Method in brief: as §1

Sequence | PBM binding z-score [1] | PBM binding z-score [2] | PBM binding z-score [3] | PBM binding z-score [4] | PBM binding z-score [5] | PBM binding z-score [6] | PBM binding z-score [7] | PBM binding z-score [8] | PBM binding z-score [9] | PBM binding z-score [10]
CGAACTAGGTCATACAGGACAGTGAATACATTGA | 3.71 | 2.61 | 0.562 | 1.97 | 0.184 | 4.67 | 7.62 | 6.24 | 3.84 | 5.74
GGAACGAGGGCAAAGTTGATAGCGTCTGTCGACG | 1.43 | 1.07 | -0.457 | 0.901 | -0.56 | 4.27 | 7.58 | 7.44 | 6.55 | 7.74
ATATGTAGGTTATCGGATCATTCAGTTTGCGCAT | 0.778 | 1.32 | 0.544 | 0.974 | 0.803 | 3.32 | 4.5 | 4.3 | 2.14 | 3.56
TATCCTAGGTCATGGGCCAGTATACCACGCGAAC | 5 | 5.58 | 3.83 | 3.5 | 1.69 | 4.57 | 5.5 | 5.51 | 3.05 | 4.89
TCTATTAGTTGATTCGGGCAACCGAAACAGCGGA | 0.597 | 0.339 | 0.411 | 0.655 | 0.739 | 0.742 | -0.102 | 1.84 | 3.9 | 2.85
ATATGTAGGTTACATCCGCGTCATTCAGGCTATG | 0.387 | 1.31 | 0.198 | 0.733 | 0.789 | 3.15 | 4.94 | 3.92 | 1.86 | 3.52
TCTTGTAGATCAAGCAGGTTACGAAAGCCTGAGT | 0.426 | 0.343 | -0.343 | 0.659 | -0.527 | 1.03 | 0.00625 | 1.34 | 2.5 | 1.88
TATATTAGTTGATTAGGGCAACCGAAACAGCGGA | 0.381 | 0.319 | 0.79 | 0.365 | 1.33 | 0.535 | 0.578 | 0.666 | 1.02 | 0.819
CCGACTGGGGCATAAGGTTACAATAAGCCAGCCC | 0.415 | 1.46 | -0.348 | 0.936 | -0.85 | 1.9 | 2.58 | 3.36 | 0.985 | 2.68
CGTCCAAGGTCAATGCTAGGTTAGTGAAAGCATT | 6.49 | 4.7 | 0.436 | 3.76 | 0.627 | 5.08 | 3.32 | 4.3 | 1.15 | 2.85
ATATGTAGGTTACACCCGGGTCATTCAGGCTATG | 2.03 | 4.01 | 1.46 | 3.12 | 0.769 | 4.84 | 6.51 | 5.36 | 3.01 | 4.69
TTACCAAGGTGAGCTGAGGTCGATGATCCAACTC | 2.13 | 0.545 | -0.604 | 0.0564 | -1.26 | 1.2 | 0.288 | 0.701 | -0.265 | 0.0498
ACTTACGGGTCAAAGAGGTTATAGCACGCGTATA | 6.96 | 5.48 | 1.34 | 4.61 | 0.72 | 5.71 | 5.28 | 5.31 | 2.31 | 4.28
GTACCAAGGAGAATAGGTCGTTGATGAGTAGGCG | -0.287 | -0.0565 | -0.284 | -0.316 | -0.56 | 0.108 | 0.546 | 0.112 | -0.237 | -0.0411
GCATATAGGTAATACAAGGTGAAAGCCCGATTGT | 1.68 | 1.95 | 0.224 | 0.494 | -0.242 | 1.56 | 1.34 | 1.08 | 0.375 | 0.952
AGAAGGAGGGCACGCTGAGTTGATAGCAGAGTAG | 0.55 | 0.52 | -0.359 | 0.551 | 0.0256 | 1.83 | 1.89 | 1.81 | 0.436 | 1.01
AGAATGAGGTTAAGATCAGGAAAACAGAATACAT | 2.16 | 1.98 | -0.0642 | 1.77 | -0.122 | 3.76 | 2.48 | 2.46 | 1.03 | 1.72
CTTACTGGGCCATCAGGTCATTGATATCAACGTT | 1.85 | 1.35 | 1.05 | 1.68 | 0.217 | 3.84 | 4.85 | 5.22 | 2.74 | 4.87
TCAGACAGGTGAAGGTAGCTCAGGTACGCAGTCG | 0.513 | 0.567 | -0.0814 | 0.434 | -0.218 | 1.02 | 0.481 | 1.75 | 3.33 | 2.65
TCATATAGGTAAGAGGTGAAAGTCGGTGTGGTAA | 1.83 | 1.71 | 0.368 | 1.64 | -0.0245 | 4.31 | 7.08 | 7.24 | 6.37 | 7.94
GCTATTAGTTGAACGGGCAACCGAATGATTCTCG | -0.438 | -0.312 | -0.165 | -0.485 | -0.496 | -0.347 | 0.352 | 0.00975 | -0.295 | -0.0379
CAAACTAGGTCACAGAGGTCAAAGGCCGTGCGTA | 7.21 | 6.33 | 6.87 | 5.9 | 1.61 | 6.36 | 10.5 | 8.37 | 7.41 | 8.58
CCTGCTAGGTCATGGTCAGCTAATCTACAGTATG | 3.81 | 2.6 | 0.19 | 1.83 | -0.244 | 3.52 | 2.37 | 2.98 | 0.934 | 1.97
TGGCAAAGTTCAAAGGTAACGTAAGTATCCACAC | 7.23 | 6.17 | 4.18 | 4.49 | 1.25 | 5.55 | 6.74 | 7.1 | 4.38 | 6.02

Sequence | PBM binding z-score [1] | PBM binding z-score [2] | PBM binding z-score [3] | PBM binding z-score [4] | PBM binding z-score [5] | PBM binding z-score [6] | PBM binding z-score [7] | PBM binding z-score [8] | PBM binding z-score [9] | PBM binding z-score [10]
ACTAGTTGGTCAGCTGAGGTCGCACACAATTCGG | 1.01 | 0.732 | 0.139 | 1.1 | 0.147 | 1.49 | 0.497 | 0.445 | -0.204 | 0.316
TAACCAAGGTGAAAGGTCGTTGATGCACGCCTTG | 3.72 | 3.34 | 0.422 | 2.69 | 0.0179 | 5.18 | 8.43 | 8.06 | 8.2 | 8.96
CCAGACAGGTGAAAGGTAACTCATTCTGGTACGC | 0.79 | 0.853 | 0.0278 | 1.09 | -0.276 | 3.51 | 5.48 | 6.19 | 3.72 | 6.34
TCTGCTAAGTCAGTTGGTCAGCTAACGAGCTGCC | -0.309 | -0.429 | -0.729 | -0.89 | -0.474 | -0.235 | -1.04 | 0.263 | 1.09 | 0.712
TCTTGTAGATCAATAGAGGTTAATAAAGTGCGCT | 0.771 | 5.4 | 0.943 | 3.5 | -0.00633 | 1.72 | 0.484 | 1.59 | 2.72 | 2.15
CCGACTGGGGCAAAAGGTTACCATAAGCCAGCCC | 0.815 | 3.36 | -0.19 | 1.86 | -1.26 | 3.28 | 4.13 | 5.64 | 3.64 | 5.79
CCTAGCAGCCCAATCTGGGTCACTCAAGGCTTGA | 0.0445 | 0.132 | -0.399 | 0.523 | -0.695 | 2.93 | 1.6 | 1.71 | -0.36 | 1.1
CGAACTAGCTCATTGACAGGACAGTGAATAGTAA | -0.457 | -0.373 | 0.0523 | -0.29 | -0.335 | -0.257 | 0.0799 | -0.461 | -0.245 | -0.396
GCTTGGAGGACAAGGTCAGAGCTTTGTCCGTAGA | 1.44 | 1.7 | -0.316 | 1.03 | -0.782 | 2.48 | 0.977 | 1.88 | 0.0499 | 1.35
TTACCAAGGTGTGCTGAGGTCGTTGATCCAACTC | 0.714 | 0.293 | -0.284 | 0.587 | -0.354 | 0.88 | -0.381 | 0.606 | -0.307 | 0.00377
CTCGAAAGGTCGTGCTCAGGTGAGTATCCCAAAC | 4.79 | 3.79 | 0.264 | 3.34 | 0.35 | 4.61 | 2.17 | 3.89 | 0.803 | 2.2
ACTAGTTGGTCAGCTGTGGTCACACACAATTCGG | 0.168 | -0.0982 | -0.159 | -0.0787 | -0.362 | 0.0515 | 0.536 | 0.0705 | -0.147 | -0.158
TAGCCTAGGTCAGATCGGGCCAGTATTCGCTATA | 2.53 | 1.19 | -0.155 | 0.7 | -0.147 | 1.71 | 0.0951 | 0.687 | -0.284 | -0.025
TCGAGTAGGTTACTAATGGGGCATTCAGCTTTCT | -0.458 | 2.4 | -0.454 | 1.24 | -0.917 | 0.717 | -0.149 | 0.701 | 0.939 | 0.928
TAGCCTAGGTCATTGGCCAGTATACCACGCGAAC | 4.93 | 3.34 | 0.738 | 2.61 | 0.254 | 3.41 | 2.4 | 2.49 | 0.453 | 1.44
AGACTGAGGTTATTAAGATCAGGGAATTGCGGTC | 1.39 | 1.31 | 0.0697 | 1.16 | -0.265 | 2.03 | 0.624 | 0.982 | 0.0377 | 0.409
GCTGCTTGGTCAGGTTGGTCAGCTAACGGGTACG | -0.11 | -0.383 | -0.554 | -0.457 | -0.187 | -0.407 | -0.682 | -0.648 | -0.905 | -1.09
ATCTCAAGGTAAAGATAGTTCAGTGAATGCAAAT | 0.707 | 5.22 | 0.562 | 1.38 | 0.331 | 0.546 | 0.372 | 0.508 | 0.448 | 0.296
ATCTCTAGGTAAACTTCAGTGAAAGATCGATAGA | 0.831 | 0.515 | 0.351 | 0.0821 | 1.21 | 0.408 | 0.488 | 0.399 | 0.397 | 0.45
TCTATTAGCTGAAGGGCAACCGACGAGTCCGTTT | -0.0805 | 0.244 | -0.393 | 0.444 | -0.429 | 0.629 | 0.0411 | 1.66 | 2.6 | 2.2
CGAACTTGGTCATTGACAGGACAGTGAATAGTAA | 0.086 | -0.0975 | -0.179 | 0.228 | -0.101 | 0.267 | 0.262 | 0.00224 | -0.244 | -0.0611
TCTTGTAGATCAAGCAGATTAAGAAAGCCTGAGT | 0.096 | -0.059 | -0.156 | 0.0422 | -0.403 | 0.442 | -0.257 | 1.19 | 2.63 | 2.02
CCTACTGGGCCAAAAAGGTCACTGATGCCGATAA | 2.83 | 3.29 | 1.36 | 3.63 | -0.14 | 4.64 | 3.78 | 4.35 | 1.79 | 3.78
GCTAGCAGGCCATTTGGGTCACCCAATGACGGGC | 0.339 | -0.142 | -0.557 | 0.0231 | -1.02 | 1.67 | 0.947 | 0.784 | -0.28 | 0.167
